Luc counter: Kinase-Glo luciferase inhibition (counter-screen) | Kinase-Glo luciferase, ATP luminescence, 8 min | Potency, µM (series often up to 38.3 µM), for inactives: at the top dose activity change, negative = inhibition, actives largely listed as inhibitors | 200,000 tested, 0.28% active | AID 1379; further: on the % scale 0 is the no-effect control and ±100 the full control effect; nearly all actives have a fitted effect of over 60% in size
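Inhibition of Kinase-Glo luciferase light generation was assessed at 10 uM ATP in pH 7.2 imidazole buffer, with luminescence measured after eight minutes at ambient temperature.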
SMN2 splice up: increases expression of the SMN2 splice variant. HEK293 SMN2-luciferase splicing reporter, luminescence, 30-36 h. Potency, µM (top dose mostly 46.1 µM), without a hit: at the highest dose activity change, positive = activation, most hits filed as activators. 210,000 tested, 2.8% active; further: % of control where 0% means no effect; nearly all actives have a fitted effect of over 55% in size
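HEK293 cells carry an SMN2 minigene-luciferase reporter in which exon 7 inclusion puts luciferase in frame. Cells were seeded at 2000 cells/well, attached for 10-12 hours, then exposed to compounds for 30-36 hours at 37C before ONE-Glo luminescence.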
Rab9 promoter act: activators of Rab9 promoter; AID 485297; Huh7 Rab9 promoter-luciferase reporter, luminescence, 24 h; 320,000 tested, 2.8% active; Potency, µM (series often up to 9.22 µM), for inactives: at the top dose activation, negative = inhibition, actives largely listed as activators; further: % of control where 0% means no effect; nearly all actives have a fitted effect of over 60% in size
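Luminescence from Amplite-detected luciferase (10 minutes, ambient) reports Rab9 promoter activation. Before that, stable Rab9-luciferase Huh7 cells (1500/well, reduced-serum OP-MEM I plus 10% FBS) were exposed to compound for 24 hours at 37C.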
FLuc modulator: firefly luciferase modulation, counter-screen for miR-21 project; P08659; purified FLuc, Km substrates, luminescence inhibition; Potency, µM (doses to about 57.5 µM), without a hit: top-dose activity change, negative = inhibition, hits mostly inhibitors; 360,000 tested, 6.9% active; AID 588342;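 further: plate controls were vehicle for no effect and reference inhibitor for full effect; nearly all actives have a fitted effect of over 55% in size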
Target sequence (P08659 whole entry, looked up): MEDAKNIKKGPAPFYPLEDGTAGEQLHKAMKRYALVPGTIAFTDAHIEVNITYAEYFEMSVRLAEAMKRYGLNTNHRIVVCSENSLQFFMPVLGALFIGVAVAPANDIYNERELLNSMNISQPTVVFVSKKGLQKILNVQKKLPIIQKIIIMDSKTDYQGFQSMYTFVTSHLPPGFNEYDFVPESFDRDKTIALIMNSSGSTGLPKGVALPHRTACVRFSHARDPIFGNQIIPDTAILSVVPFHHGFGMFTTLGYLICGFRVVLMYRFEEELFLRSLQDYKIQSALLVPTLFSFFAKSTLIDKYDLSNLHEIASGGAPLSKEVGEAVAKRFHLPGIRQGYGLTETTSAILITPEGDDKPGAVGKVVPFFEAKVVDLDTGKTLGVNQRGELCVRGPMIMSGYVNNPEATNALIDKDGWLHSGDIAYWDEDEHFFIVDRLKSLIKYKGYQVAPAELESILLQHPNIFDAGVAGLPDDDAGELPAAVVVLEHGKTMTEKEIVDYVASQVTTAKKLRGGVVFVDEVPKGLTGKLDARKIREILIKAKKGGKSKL
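Purified P. pyralis luciferase, 10 nM final, with Km-level 10 uM D-luciferin and 10 uM ATP in 50 mM Tris acetate pH 7.5, 10 mM Mg acetate, 0.01% Tween-20, 0.05% BSA; 6-point qHTS titration about 60 µM downward; luminescence read.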
ELG1 genotox: genotoxicity induction in ELG1-luciferase HEK293T cells; Potency, µM (doses to about 46 µM), inactives show at the highest dose activity change, positive = activation, most hits filed as activators; AID 504466; 330,000 tested, 1.3% active; HEK293T ELG1-luciferase reporter, luminescence, 16 h; further: % of control where 0% means no effect; nearly all actives have a fitted effect of over 60% in size
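16 hr compound incubation (37 °C, 5% CO2) of HEK293T cells carrying luciferase-tagged ELG1; luciferase then measured by ONE-Glo luminescence after 30 min at RT.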
NPC1 prom act: activates the NPC1 promoter; Huh7 NPC1 promoter luciferase reporter, 24 h; Potency, µM (highest dose often 9.22 µM), for inactives: top-dose activation, usual class: activators; 320,000 tested, 2.4% active; AID 485313; further: % of control where 0% means no effect; nearly all actives have a fitted effect of over 60% in size
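Luminescence read-out of NPC1 promoter-driven luciferase in stably transfected Huh7 cells; compounds delivered in DMSO and left 24 h at 37C, 5% CO2, qHTS titration format.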
* = called active by the depositor; ? = inconclusive; . = no result shown; [ ] = remark or other dose. Most compounds without a hit are left out; they make up all but 7.3% or so of the library. The call rests on the fitted dose curve; in most records, active means well fitted curve in the direction sought with a large enough effect; inconclusive means small, poorly fitted or top-dose-only effect, or another doubt; inactive means no such curve, though single readings can be large; an effect the other way counts as inactive or inconclusive. Potency means the concentration at half of the fitted maximal effect.

SMILES	Luc counter	SMN2 splice up	Rab9 promoter act	FLuc modulator	ELG1 genotox	NPC1 prom act
COc1ccc(C(=O)C2CCCN(C3Cc4ccccc4C3)C2)c(OC)c1 (stereo not drawn)	-2%	.	?	27µM*	24%	30%
COc1ccc(/C=C/C(=O)c2ccccc2O)cc1	?	.	24%	0.27µM*	16µM*	19%
O=C(Nc1ncccc1Cl)c1ccc2c(c1)OCCO2	?	10µM*	2.5µM*	13µM*	5.2µM*	3.2µM*
Cc1csc(NC(=O)c2ccccc2[N+](=O)[O-])n1	-2%	-5%	4%	2%	4%	-1%
Fc1cccc2sc(N3CCOCC3)nc12	-3%	?	21%	?	14%	13%
CCCn1c(SCC(=O)N2CCc3ccccc32)nnc1-c1ccco1	11%	-1%	2%	-2%	-5%	-16%
CCS(=O)(=O)N1CC(=O)N(c2ccc(C)c(C)c2)C(C)(C(=O)NC2CCCCC2)C1 (stereo not drawn)	.	.	.	-2%	.	.
CCc1ccc(NC(=O)CSc2nc3c([nH]c4ccccc43)c(=O)n2C)cc1	.	.	.	0%	.	.
COc1ccc(OC)c(NC(=O)CSc2nnnn2-c2ccc3c(c2)OCO3)c1	1%	35µM*	-5%	-2%	11%	-5%
O=C(Cc1ccc(F)cc1)Nc1nnc(SCC(=O)N2CCCCC2)s1	3%	-9%	-8%	0%	0%	-4%
O=C(Nc1ccc2c(c1)OCO2)c1n[nH]c(=O)c2ccccc12	.	.	3.5µM*	?	?	2.8µM*
O=C1C(C=NC2CC2)=C(O)c2ccccc21	-4%	20%	4%	?	?	26%
Nc1ncnc2nn([C@H]3O[C@@H](CO)[C@@H](O)[C@H]3O)nc12	-1%[7.66 µM]	-12%[9.22 µM]	.	.	.	.
C=CCN(C(=O)C1CSC2(C)CCC(=O)N12)c1nc(-c2ccccc2)cs1 (stereo not drawn)	.	.	7%	-1%	18µM*	1%
COc1ccc(C2Nc3cccc4cccc(c34)N2)cc1	-2%	-4%	-2%	?	2%	13%
O=C(O)c1ccc2nc3c(nc2c1)-c1ccccc1C3=O	?	8%	?	15µM*	3%	14%
Cc1ccc(NC(=S)c2ccc3ccccc3n2)c(C)c1	.	.	1.6µM*	11µM*	?	1.1µM*
Brc1cccc(-c2nc(-c3ccncc3)no2)c1	-6%	27%	5µM*	7.6µM*	?	3.2µM*
Cc1cc(O)c(C(=O)/C=C/c2cccc([N+](=O)[O-])c2)c(=O)o1	.	.	-16%	21µM*	1%	-13%
Cc1cc(NC(=O)c2noc3c2CCCC3)no1	-2%	?	19%	?	4%	17%
Cc1cccc(N2CCN(C(=O)c3cccn3-c3nnc(N4CCCCC4)s3)CC2)c1C	.	.	.	-19%	.	.
Cc1nc2cc(NC(=O)N3c4ccccc4CC3C)ccc2o1 (stereo not drawn)	-3%	11µM*	0.89µM*	6µM*	3.3µM*	0.79µM*
CCSc1nnc2c(n1)OC(CC)N(C(C)=O)c1ccccc1-2 (stereo not drawn)	.	-14%	.	-5%	.	.
CCCCc1c(C)c(C#N)c2[nH]c3ccccc3n2c1=O	-3%	.	-7%	2%	-12%	0%
Cc1cc(C(F)(F)F)c(C#N)c(SCC(=O)Nc2nc3cc(Br)ccc3s2)n1	0%	-58%	3.2µM*	-21%	5%	29%
SMILES	Luc counter	SMN2 splice up	Rab9 promoter act	FLuc modulator	ELG1 genotox	NPC1 prom act
CCc1nc2ccc(C(=O)O)cc2nc1CC	-2%	-27%	?	24µM*	?	?
Clc1ccc(CN2CCSCC2)cc1Cl	.	.	7%	-2%	0%	-3%
Cc1ccsc1C(=O)NCCc1c[nH]c2ccccc12	.	.	?	19µM*	?	?
CCCC(=O)Nc1ccc(-c2nc3ncccc3o2)cc1	.	.	2µM*	13µM*	?	2.2µM*
Cc1cc([N+](=O)[O-])ccc1NC(=O)c1cc2ccccc2o1	.	.	2.5µM*	?	-4%	?
CCC(C(=O)Nc1nc(C)c(C)s1)c1ccccc1 (stereo not drawn)	.	.	0%	?	-5%	-2%
CCCCN(C)CC(O)Cn1cc(/C=C/C(=O)c2ccc(OCC)cc2)c2ccccc21 (stereo not drawn)	.	-83%	-4%	17µM*	0%	-1%
c1ccc2sc(SN3CCOCC3)nc2c1	-2%	-6%	0%	24µM*	4%	0%
Cc1[nH]c2ccccc2c1/C=N/Nc1nncn1N	1%	20%	?	2.1µM*	?	6%
CCCN(CCC)CCCNC(=O)c1sc2nc3n(c(=O)c2c1C)CCC3	.	.	.	-11%	.	.
O=C(Nc1ccc(NC(=O)c2ccccc2Cl)cc1)c1cccnc1	.	.	2%	-11%	5%	3%
CCCN(Cc1cccs1)C(=O)Nc1cc(C)ccc1OC	.	.	.	2%	.	.
CCCC(=O)Nc1ccc(NC(=O)c2cc3ccccc3o2)c(OC)c1	.	.	2.5µM*	?	18%	4µM*
Cc1cccc(NC(=O)c2ccc(S(=O)(=O)N(C)C)cc2)n1	-2%	-2%	18%	-11%	?	22%
Cc1cc(OCc2cn3cccnc3n2)ccc1Cl	-7%	11µM*	2.8µM*	21µM*	8.2µM*	?

Screening results from PubChem BioAssay.
